Assay outcomes: PubChem, several laboratories
Rows were chosen to be rich in hits. Some 2.5% of all compounds tested hit in one or more screens of this group.
PG9 Ab binder: binds the HIV-1 gp120 antibody PG9; hit rate 0.43% among 360,000; TR-FRET gp120-PG9 antibody binding; AID 624416; inhibition, % at 6.7 µM; in the data active means inhibition above about 8.5%
rCAG RNA binder: r(CAG) repeat RNA binding | inhibition, % at 3 µM | TO-PRO-1 dye displacement fluorescence | AID 651821 | hit rate 1.3% among 370,000;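 active means inhibition above the plate cutoff, the mean of all test compounds on that plate plus 3 SD, cut at about 35% in these data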;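 further: higher means more dye released from RNA so lower well fluorescence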
Granule exo inh: blocks lytic granule exocytosis | AID 651702 | inhibition, % at 10 µM | hit rate 0.66% among 360,000 | TALL-104 LAMP-1 surface exposure, flow cytometry; cells stimulated with thapsigargin and PMA;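 active means inhibition above about 55%, limit read from the data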
ABCB6 inh MLPCN: blocks the human ABCB6 transporter; Q9NP58; K562-ABCB6 porphyrin accumulation, flow cytometry, 1 h; stronger effect = lower value; fluorescence ratio to DMSO, % at 10 µM; hit rate 0.19% among 360,000; AID 602162;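 active means fluorescence ratio to DMSO below 75%, the collection mean minus 3 SD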;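 further: signal is porphyrin accumulated inside mitochondria; lower ratio means ABCB6 inhibition with less porphyrin fluorescence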
Target sequence (Q9NP58 whole entry, looked up): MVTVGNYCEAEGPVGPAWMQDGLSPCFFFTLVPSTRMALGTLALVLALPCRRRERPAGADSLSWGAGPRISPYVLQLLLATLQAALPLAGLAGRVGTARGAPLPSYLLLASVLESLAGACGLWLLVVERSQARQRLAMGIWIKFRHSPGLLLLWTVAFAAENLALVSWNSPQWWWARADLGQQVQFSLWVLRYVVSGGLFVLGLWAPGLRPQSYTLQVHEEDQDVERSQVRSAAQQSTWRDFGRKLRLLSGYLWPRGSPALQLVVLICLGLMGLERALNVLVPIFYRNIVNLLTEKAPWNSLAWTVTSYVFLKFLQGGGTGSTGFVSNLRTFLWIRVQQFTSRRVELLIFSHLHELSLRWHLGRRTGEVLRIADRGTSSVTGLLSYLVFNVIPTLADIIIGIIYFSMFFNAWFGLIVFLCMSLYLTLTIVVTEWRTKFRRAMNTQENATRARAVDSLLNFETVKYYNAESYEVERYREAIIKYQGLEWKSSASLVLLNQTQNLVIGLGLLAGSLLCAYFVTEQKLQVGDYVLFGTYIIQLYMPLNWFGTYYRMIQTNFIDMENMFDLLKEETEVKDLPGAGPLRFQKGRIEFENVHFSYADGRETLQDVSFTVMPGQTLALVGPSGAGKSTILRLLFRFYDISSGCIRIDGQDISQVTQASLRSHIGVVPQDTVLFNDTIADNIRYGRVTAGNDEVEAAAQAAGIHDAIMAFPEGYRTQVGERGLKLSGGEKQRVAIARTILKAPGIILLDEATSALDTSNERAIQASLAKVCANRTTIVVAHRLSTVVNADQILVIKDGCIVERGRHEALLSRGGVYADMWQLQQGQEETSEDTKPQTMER
Granule exo CP1: lytic granule exocytosis inhibition; shares compounds with Granule exo inh; TALL-104 cells, LAMP-1 externalization, flow cytometry; stimulated with PMA plus thapsigargin; inhibition, % at 10 µM; hit rate 11% among 1,500; AID 651954; in the data active means inhibition above about 60%
rCAG binder conf: r(CAG) RNA repeat binding, confirmation; shares compounds with rCAG RNA binder; TO-PRO-1 dye displacement fluorescence; inhibition, % at 3 µM; hit rate 70% among 4,300;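 active means inhibition above a per-plate cutoff, the mean inhibition of sample wells plus 3 SD, cut at about 35% in these data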;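 further: loss of TO-PRO-1 fluorescence as compound displaces dye from 1x1 AA loop RNA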
dCAG dye counter: disrupts DNA CAG TO-PRO-1 complex, flagging rCAG hits. shares compounds with rCAG RNA binder. d(CAG) DNA oligo TO-PRO-1 dye displacement, fluorescence. inhibition, % at 3 µM. hit rate 94% among 4,300. AID 652068;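 active means inhibition above its plate's cutoff, the mean test-well inhibition plus 3 SD, cut at about 4.8% in these data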;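 further: hits displace the dye from DNA and so lower well fluorescence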
dCAG dye DR: DNA CAG dye complex inhibition, dose response counter-screen; shares compounds with rCAG RNA binder; IC50, µM; AID 686960; hit rate 20% among 250; DNA CAG/GTC duplex TO-PRO-1 dye displacement fluorescence; in the data active means IC50 below about 10 µM
Numbers stand for hits; n = inactive; x = not tested or not shown.

SMILES	PG9 Ab binder	rCAG RNA binder	Granule exo inh	ABCB6 inh MLPCN	Granule exo CP1	others
COc1cc(NS(=O)(=O)c2ccc(-n3cccn3)cc2)cc(OC)c1	x	x	n	n	x
CC1=C(C(=O)OCc2ccccc2)C(c2ccccc2OS(=O)(=O)c2ccc(C)cc2)NC(=O)N1CCCC(=O)O (stereo unspecified)	n	34.9	x	x	x	rCAG binder conf=62.2;dCAG dye counter=20.8
COc1ccc(C=NNc2nc3ccccc3s2)cc1	n	n	n	n	x
COCc1nnc(SCC(=O)NCc2ccccc2)n1-c1ccccc1	n	n	n	n	x
CN(C)c1ccc(C2CC(=O)C=C(Nc3ccccc3N)C2)cc1 (stereo unspecified)	n	n	n	n	x
CCn1c2ccccc2c2cc(NC(=O)c3ccccc3-c3ccccc3C(=O)O)ccc21	n	75	n	n	x	rCAG binder conf=65;dCAG dye counter=26
CCOc1ccc(CCNC(=O)CN2C(=O)CCSc3ccccc32)cc1OCC	n	n	96	n	n
Oc1ccccc1Nc1nc(NCc2ccco2)c2ccccc2n1	n	n	61	n	89
O=C(NCc1ccccc1Cl)c1cc(C(=O)C2CC2)c[nH]1	n	n	61	n	n
Cc1ccc(S(=O)(=O)N2CCN(C(=O)CN3C(=O)c4ccc([N+](=O)[O-])cc4C3=O)CC2)c(C)c1	n	n	n	n	x
CN(NS(=O)(=O)c1ccccc1)C(=O)c1ccccc1	n	n	n	n	x
S=c1[nH]nc(COc2ccccc2)n1/N=C/c1ccccc1Br	n	38	n	n	x	rCAG binder conf=38;dCAG dye counter=8.4
Cc1cc2nc(-c3ccco3)c(Cc3ccccc3C(F)(F)F)n2c(C)c1Br	n	47.1	84.8	n	n	rCAG binder conf=36.8;dCAG dye counter=13.9
CC(C)(C)n1nnnc1C(c1cccs1)N(Cc1ccccc1)Cc1ccco1 (stereo unspecified)	n	n	78	n	n
Cc1nc(SCC(=O)Nc2nc3ccccc3s2)c(C#N)c(C)c1C	n	n	n	n	x
CN(C)CCC(=O)C(Cc1ccccc1)c1ccccc1 (stereo unspecified)	n	34.9	96.8	n	n	rCAG binder conf=n;dCAG dye counter=n
Cc1ccc(S(=O)(=O)Nc2c(C(=O)O)[nH]c3ccccc23)cc1C	n	46	n	n	x	rCAG binder conf=n;dCAG dye counter=11
COc1ccc(S[C@]2(C(=O)N3CCCC3)CC(=O)N(C(=O)Nc3ccc(C)c(Cl)c3)[C@@H]2c2ccc(OC)cc2)cc1	x	n	x	x	x
COc1cccc(CC2(CO)CCCN(Cc3ccc(OC)c(C)c3OC)C2)c1 (stereo unspecified)	n	n	60	n	n
CC(C)c1csc(CN2CCC(N3CCC(C(=O)N4CCOCC4)CC3)CC2)n1	n	n	n	n	x
C(=C\c1ccco1)/c1ccc2ccccc2n1	n	n	59	n	n
COC(=O)C(CCSC)NC(=O)c1cn(-c2ccc(OC)cc2)c(=O)c2ccccc12 (stereo unspecified)	n	n	n	n	x
Cc1ccc([C@H]2C(C(=O)O)=CC[C@@H](c3cccc(Cl)c3)N2S(=O)(=O)c2ccc(C)cc2)cc1	n	n	n	n	x
CN(C(=O)COC(=O)c1ccc(-c2ccc(O)cc2)cc1)C1CCS(=O)(=O)C1 (stereo unspecified)	n	n	n	n	x
Cc1cccc(CC2CC(=O)N(CCc3ccc4c(c3)OCO4)C2=O)c1 (stereo unspecified)	n	n	n	n	x
SMILES	PG9 Ab binder	rCAG RNA binder	Granule exo inh	ABCB6 inh MLPCN	Granule exo CP1	others
COc1ccc2sc(N(CCCN(C)C)C(=O)c3ccc(S(=O)(=O)N4CCc5ccccc5C4)cc3)nc2c1	n	n	76	n	84
c1ccc2c(NCCc3c[nH]c4ccccc34)c3ccccc3nc2c1	n	n	72	n	n
Nc1nonc1C(=O)N/N=C/c1ccc(-c2ccc(Cl)c(C(=O)O)c2)o1	n	n	n	n	x
CCN(CC)CC(O)COC(c1ccccc1)c1ccccc1 (stereo unspecified)	n	n	n	n	x
O=c1[nH]c2ccccc2[n+]([O-])c1-c1ccccc1	n	n	n	n	x
COc1ccc2oc(=Nc3ccccc3)c(-c3nc4ccccc4[nH]3)cc2c1	n	n	n	n	x
COc1ccccc1CCn1cnc(-c2ccc(Br)cc2)c1CC(C)C	n	n	x	x	x
O=C(O)c1ccc(Cl)c(S(=O)(=O)N(Cc2ccccc2)c2ccccc2)c1	n	38.3	62.6	n	n	rCAG binder conf=38.9;dCAG dye counter=9.6
CCN(Cc1ccc(O)cc1)CC1CCCN(CCc2cccc(F)c2)C1 (stereo unspecified)	n	n	67	n	n
CN(C)CCCN(C(=O)c1ccc(S(=O)(=O)N2CCc3ccccc32)cc1)c1nc2ccc(F)cc2s1	n	n	n	n	x
CCOC(=O)C1(Cc2cccc(OC)c2)CCN(C/C=C/c2ccccc2)CC1	n	n	64	n	n
CCCCCCNC(=O)CC(c1ccccc1)c1cc(Br)ccc1O (stereo unspecified)	n	n	66	n	n
CCn1nc(NS(=O)(=O)c2ccc(C)cc2)c2cc3ccccc3nc21	n	n	n	n	x
O=C1NC(=O)C2(CCCCC2C2CCCCC2)N1 (stereo unspecified)	n	n	n	n	x
COc1cccc(-c2nc(NCc3ccccc3)c3ccccc3n2)c1O	n	38.2	64.5	n	n	rCAG binder conf=n;dCAG dye counter=14.6
O=C1S/C(=C\c2ccc(N3CCOCC3)o2)C(=O)N1Cc1ccc(F)cc1	x	x	n	n	x
CC(NCc1cc(Br)ccc1OCC(N)=O)C12CC3CC(CC(C3)C1)C2 (stereo unspecified)	n	n	59	n	n
COCc1c(C(=O)N2CCN(Cc3nc4ccccc4s3)CC2)oc2ccccc12	n	n	n	n	x
O=S1(=O)c2ccc(N3CCSCC3)cc2Oc2ccccc2CN1Cc1cn(Cc2ccc(Cl)cc2)nn1	x	n	x	x	x
NS(=O)(=O)c1ccc(N=Nc2c(=O)[nH]n3c(=O)c4c([nH]c23)CCCC4)cc1	n	n	n	n	x
O=C(N/N=C1/CCSC1)c1cc(Br)ccc1O	n	41	n	n	x	rCAG binder conf=n;dCAG dye counter=7.3
Cc1ccc(/C=C2/SC(=S)N(c3ccc(S(=O)(=O)Nc4nccs4)cc3)C2=O)cc1	n	42	n	n	x	rCAG binder conf=82;dCAG dye counter=49
Cc1ccc(CCNS(=O)(=O)c2cc(Br)cnc2N)cc1	n	n	n	n	x
CON(C)S(=O)(=O)NC(=O)C1=C(N2CCCC2)COC1=O	n	n	n	n	x
Cc1ccccc1NC(=O)c1nc(S(C)(=O)=O)ncc1Cl	n	n	79	n	n
O=C(Nc1nncs1)c1cc2c(s1)CCC2	n	n	n	n	x
O=C(CSc1nnc(-c2ccccc2)n1-c1ccc(Cl)cc1)Nc1ccccc1-c1ccccc1	x	n	x	x	x
CCc1nnc(NS(=O)(=O)c2ccc(NCc3ccccc3O)cc2)s1	n	n	n	n	x
Cc1cc(C)cc(-n2ncc3c2CCCC3NC(=O)CN2CCCCC2=O)c1 (stereo unspecified)	n	n	n	n	x
